# Test results reported in PubChem BioAssay (EPA / NIEHS).
# Inconclusive results are not listed. Activity calls are given as the source filed them. Rule for the calls, unless noted: active = hit-call score of the fitted dose curve at least 0.9, where 1 is the maximum; inactive = score below 0.9.
# What was measured:
# [1] = target: CCAAT/enhancer-binding protein beta (Homo sapiens) (UniProt P17676); test: ATG_C_EBP_CIS: Attagene CIS-FACTORIAL HepG2 Assay for human CCAAT/Enhancer Binding Protein (C/EBP) beta (AID 2282927); settings: HepG2 Attagene cis-factorial transcription factor reporter; actives raise or lower the signal
# Method in brief: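 Following a 24 h incubation with test chemical, transfected HepG2 cells yielded RNA whose reporter transcripts were quantified by RT-PCR and fluorescent capillary electrophoresis, with DMSO serving as baseline for bidirectional fitting.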
# [2] = ATG_CMV_CIS: Attagene CIS-FACTORIAL HepG2 Assay for human CMV (Internal Marker) (AID 2282928); settings: HepG2 CMV promoter reporter, transcription factor profiling; actives raise or lower the signal;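 note: endpoint acts as a background internal control marker rather than a target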
# Method in brief: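 Fluorescence intensity of RT-PCR-derived reporter fragments, resolved by capillary electrophoresis, gives the signal. HepG2 liver cells bearing transfected cis-element reporters were treated 24 h; activity in either direction was fit relative to DMSO-treated controls.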
# [3] = target: Aryl hydrocarbon receptor (Homo sapiens) (UniProt P35869); test: ATG_Ahr_CIS: Attagene CIS-FACTORIAL HepG2 Assay for human Aryl Hydrocarbon Receptor (Ahr) (AID 2282930); settings: HepG2 AhR cis-factorial reporter transcription; actives raise or lower the signal
# Method in brief: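 Values derive from bidirectional fitting against DMSO negative control. Underlying signal: cis-element reporter mRNA in transiently transfected HepG2, harvested 24 h post-dose and measured by RT-PCR plus capillary electrophoresis.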
# [4] = target: Hypoxia-inducible factor 1-alpha (Homo sapiens) (UniProt Q16665); test: ATG_HIF1a_CIS: Attagene CIS-FACTORIAL HepG2 Assay for human Hypoxia Inducible Factor 1 (HIF1A) (AID 2282951); settings: HepG2 Attagene cis-factorial HIF1a reporter transcription; actives raise or lower the signal
# Method in brief: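 Measures endogenous transcription-factor activity through cis-regulated reporter mRNA in HepG2. Cells dosed 24 h; transcripts quantified by RT-PCR with 6-FAM-labelled products separated by capillary electrophoresis; DMSO serves as negative control.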
# [5] = target: Heat shock factor protein 1 (Homo sapiens) (UniProt Q00613); test: ATG_HSE_CIS: Attagene CIS-FACTORIAL HepG2 Assay for human Heat Shock Transcription Factor 1 (HSE) (AID 2282953); settings: HepG2 HSE cis-reporter, Attagene RNA transcription; actives raise or lower the signal
# Method in brief: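 Endogenous transcription factor activity in transiently transfected HepG2, read as reporter mRNA by RT-PCR with fluorescent capillary electrophoresis after 24 h. Gain or loss of signal fitted versus DMSO baseline.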
# [6] = ATG_TA_CIS: Attagene CIS-FACTORIAL HepG2 Assay for human TA Basal Promoter (AID 2282964); settings: HepG2 Attagene CIS-factorial TA basal promoter reporter; actives raise or lower the signal
# Method in brief: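 Background-control readout: TA basal promoter reporter mRNA, fitted in both directions relative to DMSO. Measured by RT-PCR and capillary electrophoresis 24 hours after treating HepG2 human liver cells transiently carrying multiplexed cis-regulated reporter constructs.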
# [7] = ATG_TCF_b_cat_CIS: Attagene CIS-FACTORIAL HepG2 Assay for human T-Cell-Factor with beta-catenin (TCF/b-cat) (AID 2282965); settings: HepG2 TCF/beta-catenin cis-reporter transcription, actives raise or lower the signal
# Method in brief: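 Using capillary electrophoresis as the read-out, labelled reporter cDNA fragments from transiently transfected HepG2 were sized and quantified. Exposure lasted 24 hours; activity in either direction was referenced to DMSO.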
# [8] = ATG_TAL_CIS: Attagene CIS-FACTORIAL HepG2 Assay for human TAL Basal Promoter (AID 2282966); settings: HepG2 Attagene cis-factorial TAL promoter reporter; actives raise or lower the signal;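 note: background control endpoint measuring basal TAL promoter reporter mRNA not a specific factor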
# Method in brief: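 Background-control endpoint: basal TAL promoter reporter transcripts in transiently transfected HepG2, measured 24 h after dosing. Read-out by RT-PCR with fluorescent primer extension and capillary electrophoresis; gain or loss of signal fitted relative to DMSO.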
# [9] = ATG_TGFb_CIS: Attagene CIS-FACTORIAL HepG2 Assay for human Transforming Growth Factor (TGF) (AID 2282967); settings: HepG2 Attagene CIS TGFb reporter, mRNA transcription; actives raise or lower the signal
# Method in brief: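 Endogenous TGFB1-linked transcription factor activity read as reporter mRNA via RT-PCR and capillary electrophoresis, 24 h after dosing transiently transfected HepG2 cells. Gain or loss of signal fitted relative to DMSO.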
# [10] = ATG_VDRE_CIS: Attagene CIS-FACTORIAL HepG2 Assay for human Vitamin D Receptor Element (VDRE) (AID 2282968); settings: HepG2 VDRE cis-reporter transcription, actives raise or lower the signal
# Method in brief: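 Transfected HepG2 reporter cells, chemical treatment 24 h. RNA isolated, cDNA amplified with reporter-specific primers, products analysed by capillary electrophoresis. Endpoint fitted in both directions versus DMSO.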
# [11] = ATG_M_32_TRANS: Attagene TRANS-FACTORIAL HepG2 Assay for M32 Transcription Factor (Internal Marker) (AID 2282984; active = hit-call score of the fitted dose curve at least 0.9, where 1 is the maximum); settings: HepG2 Attagene TRANS M32 internal marker reporter
# Method in brief: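 Fluorescence-detected mRNA induction, HepG2 liver cells, 24 h after dosing. Multiple GAL4-UAS reporter units introduced by transient transfection; background-control endpoint analysed for gain of signal against DMSO.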
# [12] = target: Transcriptional activator Myb (Homo sapiens) (UniProt P10242); test: ATG_Myb_CIS: Attagene CIS-FACTORIAL HepG2 Assay for human Myeloblastosis (Myb) Proto-Oncogene Transcription Factor (AID 2282986); settings: HepG2 Attagene CIS-FACTORIAL Myb reporter transcription; actives raise or lower the signal
# Method in brief: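 Steps: transfect HepG2 with cis-regulated reporter units; dose with chemical for 24 h; isolate RNA, reverse-transcribe, PCR-amplify and FAM-label reporter sequences; digest with HpaI; resolve by capillary electrophoresis. Activity fitted in both directions relative to DMSO.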
# [13] = target: Myc proto-oncogene protein (Homo sapiens) (UniProt P01106); test: ATG_Myc_CIS: Attagene CIS-FACTORIAL HepG2 Assay for human Myelocytomatosis (Myc) Proto-Oncogene Transcription Factor (AID 2282990); settings: HepG2, Attagene cis-reporter transcription factor activity; actives raise or lower the signal
# Method in brief: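 Multiplexed cis-reporter transcription in HepG2 cells after 24 h chemical treatment. Reporter mRNA measured by RT-PCR and capillary electrophoresis fluorescence; activity fitted bidirectionally against DMSO control.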
# [14] = ATG_NF_kB_CIS: Attagene CIS-FACTORIAL HepG2 Assay for human Nuclear Factor Kappa B (NF-kB) (AID 2282991); settings: HepG2 Attagene cis-factorial NF-kB reporter mRNA; actives raise or lower the signal
# Method in brief: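 Endogenous transcription factor activity in HepG2 was captured via cis-regulated reporter constructs; after 24 h dosing, reporter mRNA was reverse-transcribed, amplified, fluorescently labelled and sized by capillary electrophoresis, with activity fitted bidirectionally relative to DMSO.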
# [15] = ATG_NRF2_ARE_CIS: Attagene CIS-FACTORIAL HepG2 Assay for human Nuclear Factor Erythroid 2 Related Factor 2 (NFR2) response to Antioxidant Response Elements (ARE) (AID 2282992); settings: HepG2 Attagene ARE/NRF2 reporter, transcription factor activity; actives raise or lower the signal
# Method in brief: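 Fluorescence intensity of reporter-specific cDNA fragments, separated by capillary electrophoresis, reflects mRNA induction in transfected HepG2 cells at 24 h. Activity is fitted bidirectionally, DMSO serving as baseline.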
# [16] = ATG_Oct_MLP_CIS: Attagene CIS-FACTORIAL HepG2 Assay for human Octamer-Binding Transcription Factor (Oct) (AID 2282993); settings: HepG2 Attagene cis-factorial Oct reporter, mRNA; actives raise or lower the signal
# Method in brief: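 Readout is reporter transcript level from RT-PCR with fluorescent primer extension and capillary electrophoresis, fitted in both directions against DMSO. Transfected HepG2 reporter units report endogenous factor activity after 24 h dosing.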
# [17] = target: Cellular tumor antigen p53 (Homo sapiens) (UniProt P04637); test: ATG_p53_CIS: Attagene CIS-FACTORIAL HepG2 Assay for human p53 Transcription Factor (AID 2282994); settings: HepG2 p53 cis-element reporter, Attagene mRNA; actives raise or lower the signal
# Method in brief: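 Transiently transfected HepG2 (multiple cis reporter transcription units); exposure 24 h; reporter RNA via RT-PCR, 6-FAM extension, 2 h HpaI digest at 37 C, CE detection; DMSO baseline.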
# [18] = ATG_XTT_Cytotoxicity: Cytotoxicity Assessment in the Attagene TRANS-FACTORIAL HepG2 Assay (AID 2283584; active = hit-call score of the fitted dose curve at least 0.9, where 1 is the maximum)
# Method in brief: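 Viability endpoint from XTT after 24 h chemical exposure of reporter-transfected human HepG2 liver cells; signal loss fitted relative to DMSO negative control.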
# [19] = target: Hepatocyte nuclear factor 6 (Homo sapiens) (UniProt Q9UBC0); test: ATG_HNF6_CIS: Attagene CIS-FACTORIAL HepG2 Assay for human Hepatocyte Nuclear Factor 6 (HNF6) (AID 2282952); settings: HepG2 Attagene cis-factorial HNF6 reporter transcription; actives raise or lower the signal
# Method in brief: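 Endogenous factor activity read in transiently transfected HepG2 via promoter-regulated reporter transcripts. RNA harvested 24 h post-dosing, reverse-transcribed, PCR-amplified, FAM-labelled, HpaI-digested and resolved by capillary electrophoresis; fitted in both directions against DMSO.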
# [20] = ATG_RORE_CIS: Attagene CIS-FACTORIAL HepG2 Assay for human RAR-related Orphan Receptor Element (RORE) (AID 2282959); settings: HepG2 Attagene cis-factorial RORE reporter, mRNA; actives raise or lower the signal
# Method in brief: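 Cells were HepG2 carrying transfected cis-regulated reporter constructs, dosed for 24 hours. Total RNA was reverse-transcribed and reporter cDNA amplified, fluorescently labeled and sized by capillary electrophoresis. Activity was fitted bidirectionally relative to DMSO.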
# Sequence of Cellular tumor antigen p53 (Homo sapiens) (P04637 whole entry, looked up): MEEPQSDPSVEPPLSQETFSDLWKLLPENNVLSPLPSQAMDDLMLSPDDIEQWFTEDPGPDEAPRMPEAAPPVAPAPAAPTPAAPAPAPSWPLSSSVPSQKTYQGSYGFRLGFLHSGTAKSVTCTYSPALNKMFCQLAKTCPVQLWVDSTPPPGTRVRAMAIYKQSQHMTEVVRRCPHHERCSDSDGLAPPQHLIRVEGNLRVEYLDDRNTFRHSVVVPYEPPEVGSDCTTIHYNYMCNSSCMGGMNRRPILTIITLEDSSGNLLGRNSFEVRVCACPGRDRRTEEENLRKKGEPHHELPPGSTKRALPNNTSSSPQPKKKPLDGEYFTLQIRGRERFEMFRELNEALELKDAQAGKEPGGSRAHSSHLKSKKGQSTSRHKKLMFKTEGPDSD
# Sequence of Heat shock factor protein 1 (Homo sapiens) (Q00613 whole entry, looked up): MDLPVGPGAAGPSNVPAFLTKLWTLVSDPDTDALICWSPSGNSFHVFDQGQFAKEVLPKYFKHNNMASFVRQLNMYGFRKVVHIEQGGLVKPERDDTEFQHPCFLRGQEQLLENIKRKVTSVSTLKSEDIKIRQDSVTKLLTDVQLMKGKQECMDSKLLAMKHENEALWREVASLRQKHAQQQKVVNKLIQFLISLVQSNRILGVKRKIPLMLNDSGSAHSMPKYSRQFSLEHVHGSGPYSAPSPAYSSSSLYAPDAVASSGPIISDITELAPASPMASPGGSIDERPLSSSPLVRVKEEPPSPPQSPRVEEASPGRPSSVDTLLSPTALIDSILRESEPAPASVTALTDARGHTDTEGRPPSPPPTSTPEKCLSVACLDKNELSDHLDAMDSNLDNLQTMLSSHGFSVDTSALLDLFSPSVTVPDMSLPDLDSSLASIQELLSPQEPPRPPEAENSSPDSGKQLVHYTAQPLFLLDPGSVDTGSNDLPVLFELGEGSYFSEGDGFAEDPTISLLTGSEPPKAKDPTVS
# Sequence of Myc proto-oncogene protein (Homo sapiens) (P01106 whole entry, looked up): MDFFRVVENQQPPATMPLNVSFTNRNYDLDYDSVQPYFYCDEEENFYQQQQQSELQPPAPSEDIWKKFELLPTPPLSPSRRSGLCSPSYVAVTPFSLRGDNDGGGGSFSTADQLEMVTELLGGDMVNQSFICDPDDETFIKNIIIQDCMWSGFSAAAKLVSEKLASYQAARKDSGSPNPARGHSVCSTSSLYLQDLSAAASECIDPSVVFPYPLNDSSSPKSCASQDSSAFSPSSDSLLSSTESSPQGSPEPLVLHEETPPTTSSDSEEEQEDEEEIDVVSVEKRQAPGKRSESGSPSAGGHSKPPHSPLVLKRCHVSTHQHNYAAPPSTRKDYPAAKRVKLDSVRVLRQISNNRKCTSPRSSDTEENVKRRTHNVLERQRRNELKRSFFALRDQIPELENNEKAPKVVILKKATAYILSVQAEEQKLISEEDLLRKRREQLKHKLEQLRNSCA
# Sequence of Transcriptional activator Myb (Homo sapiens) (P10242 whole entry, looked up): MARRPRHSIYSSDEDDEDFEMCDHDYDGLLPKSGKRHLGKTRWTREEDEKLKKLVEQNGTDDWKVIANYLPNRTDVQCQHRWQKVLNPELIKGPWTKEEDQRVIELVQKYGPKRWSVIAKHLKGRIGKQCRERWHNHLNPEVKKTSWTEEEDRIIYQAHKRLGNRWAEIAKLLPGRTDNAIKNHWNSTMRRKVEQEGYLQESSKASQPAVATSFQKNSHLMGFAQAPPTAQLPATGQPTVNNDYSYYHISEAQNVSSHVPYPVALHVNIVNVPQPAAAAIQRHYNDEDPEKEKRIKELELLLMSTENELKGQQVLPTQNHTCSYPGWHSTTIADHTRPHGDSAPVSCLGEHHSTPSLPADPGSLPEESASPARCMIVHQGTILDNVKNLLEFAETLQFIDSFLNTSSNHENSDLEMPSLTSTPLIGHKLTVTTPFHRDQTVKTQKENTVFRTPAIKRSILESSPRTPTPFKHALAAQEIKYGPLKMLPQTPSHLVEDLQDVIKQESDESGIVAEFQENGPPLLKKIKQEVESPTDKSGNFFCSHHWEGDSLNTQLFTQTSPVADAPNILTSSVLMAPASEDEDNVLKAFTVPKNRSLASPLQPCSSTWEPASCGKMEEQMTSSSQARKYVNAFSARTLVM
# Sequence of Aryl hydrocarbon receptor (Homo sapiens) (P35869 whole entry, looked up): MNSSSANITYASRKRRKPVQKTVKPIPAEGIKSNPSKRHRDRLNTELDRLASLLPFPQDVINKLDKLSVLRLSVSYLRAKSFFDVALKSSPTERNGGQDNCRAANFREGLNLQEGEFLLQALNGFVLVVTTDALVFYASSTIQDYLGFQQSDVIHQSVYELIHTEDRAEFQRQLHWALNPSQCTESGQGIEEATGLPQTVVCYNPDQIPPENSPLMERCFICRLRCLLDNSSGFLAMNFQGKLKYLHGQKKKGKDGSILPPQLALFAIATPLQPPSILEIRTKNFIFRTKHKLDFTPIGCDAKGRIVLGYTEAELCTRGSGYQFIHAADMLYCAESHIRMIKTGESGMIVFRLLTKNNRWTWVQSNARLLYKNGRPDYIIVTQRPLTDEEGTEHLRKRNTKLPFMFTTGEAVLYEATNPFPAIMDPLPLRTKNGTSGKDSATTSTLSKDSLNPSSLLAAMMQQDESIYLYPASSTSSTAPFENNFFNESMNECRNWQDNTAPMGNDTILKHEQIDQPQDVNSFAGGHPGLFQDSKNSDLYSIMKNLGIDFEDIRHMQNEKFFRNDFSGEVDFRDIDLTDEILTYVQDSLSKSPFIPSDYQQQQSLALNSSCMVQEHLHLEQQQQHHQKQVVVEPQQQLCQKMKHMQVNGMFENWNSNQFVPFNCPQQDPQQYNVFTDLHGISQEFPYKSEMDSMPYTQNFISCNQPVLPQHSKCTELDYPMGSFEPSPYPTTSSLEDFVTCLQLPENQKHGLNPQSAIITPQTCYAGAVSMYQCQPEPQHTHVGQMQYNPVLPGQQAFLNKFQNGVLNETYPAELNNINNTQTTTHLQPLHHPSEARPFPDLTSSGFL
# Sequence of Hepatocyte nuclear factor 6 (Homo sapiens) (Q9UBC0 whole entry, looked up): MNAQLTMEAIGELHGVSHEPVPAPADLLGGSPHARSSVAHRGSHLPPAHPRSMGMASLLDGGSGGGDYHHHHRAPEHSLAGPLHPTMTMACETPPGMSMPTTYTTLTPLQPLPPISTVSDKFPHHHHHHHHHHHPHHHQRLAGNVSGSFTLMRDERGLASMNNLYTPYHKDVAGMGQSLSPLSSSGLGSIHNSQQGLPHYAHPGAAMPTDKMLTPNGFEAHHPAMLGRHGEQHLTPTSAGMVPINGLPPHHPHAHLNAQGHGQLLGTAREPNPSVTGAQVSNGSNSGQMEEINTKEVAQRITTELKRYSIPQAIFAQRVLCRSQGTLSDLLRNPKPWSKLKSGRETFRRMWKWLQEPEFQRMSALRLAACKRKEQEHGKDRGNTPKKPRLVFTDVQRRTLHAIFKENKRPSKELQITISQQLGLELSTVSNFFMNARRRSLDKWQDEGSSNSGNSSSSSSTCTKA
# Sequence of CCAAT/enhancer-binding protein beta (Homo sapiens) (P17676 whole entry, looked up): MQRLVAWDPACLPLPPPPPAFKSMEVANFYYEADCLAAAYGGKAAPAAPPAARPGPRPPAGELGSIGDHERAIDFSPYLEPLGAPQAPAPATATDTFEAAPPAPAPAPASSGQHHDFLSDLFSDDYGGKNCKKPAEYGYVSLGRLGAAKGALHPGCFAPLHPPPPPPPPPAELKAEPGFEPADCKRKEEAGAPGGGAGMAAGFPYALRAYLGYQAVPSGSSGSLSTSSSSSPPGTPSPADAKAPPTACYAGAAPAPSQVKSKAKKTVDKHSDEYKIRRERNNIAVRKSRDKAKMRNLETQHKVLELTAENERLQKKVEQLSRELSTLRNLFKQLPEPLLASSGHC
# Sequence of Hypoxia-inducible factor 1-alpha (Homo sapiens) (Q16665 whole entry, looked up): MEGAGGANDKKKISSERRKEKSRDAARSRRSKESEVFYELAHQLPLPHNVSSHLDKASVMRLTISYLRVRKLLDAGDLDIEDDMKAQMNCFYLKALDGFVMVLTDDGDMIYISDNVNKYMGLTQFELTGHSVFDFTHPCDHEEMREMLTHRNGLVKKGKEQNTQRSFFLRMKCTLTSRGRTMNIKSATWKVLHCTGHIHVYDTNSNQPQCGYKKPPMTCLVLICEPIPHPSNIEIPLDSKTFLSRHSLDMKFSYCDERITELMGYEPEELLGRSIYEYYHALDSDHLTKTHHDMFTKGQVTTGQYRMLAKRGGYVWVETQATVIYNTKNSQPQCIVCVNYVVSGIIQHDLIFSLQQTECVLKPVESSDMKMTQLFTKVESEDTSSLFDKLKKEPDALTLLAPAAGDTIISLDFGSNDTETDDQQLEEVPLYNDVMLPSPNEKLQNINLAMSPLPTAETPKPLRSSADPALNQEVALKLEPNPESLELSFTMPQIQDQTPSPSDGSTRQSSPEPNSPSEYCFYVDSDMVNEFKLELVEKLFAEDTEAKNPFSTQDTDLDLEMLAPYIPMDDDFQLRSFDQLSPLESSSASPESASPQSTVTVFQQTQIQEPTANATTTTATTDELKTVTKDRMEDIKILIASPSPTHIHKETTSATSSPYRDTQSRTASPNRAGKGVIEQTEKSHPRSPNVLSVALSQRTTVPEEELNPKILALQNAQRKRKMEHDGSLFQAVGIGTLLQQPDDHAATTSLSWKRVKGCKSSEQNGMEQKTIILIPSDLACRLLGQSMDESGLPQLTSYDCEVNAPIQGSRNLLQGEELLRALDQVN
smiles,measurement,setting,value
CCc1cccc(C)c1N(C(=O)CCl)[C@@H](C)COC,outcome,[1],inactive
same,outcome,[2],inactive
same,outcome,[3],inactive
same,outcome,[4],inactive
same,outcome,[5],inactive
same,outcome,[6],inactive
same,outcome,[7],inactive
same,outcome,[8],inactive
same,outcome,[9],inactive
same,AC50,[10],2.13 µM (active)
same,outcome,[11],inactive
same,outcome,[12],inactive
same,outcome,[13],inactive
same,outcome,[14],inactive
same,AC50,[15],7.39 µM (active)
same,outcome,[16],inactive
same,outcome,[17],inactive
same,outcome,[18],inactive
c1ccc(P(c2ccccc2)c2ccccc2)cc1,outcome,[1],inactive
same,outcome,[2],inactive
same,outcome,[3],inactive
same,outcome,[4],inactive
same,outcome,[19],inactive
same,outcome,[5],inactive
same,outcome,[20],inactive
same,outcome,[6],inactive
same,AC50,[7],158 µM (active)
same,outcome,[8],inactive
same,outcome,[9],inactive
same,outcome,[10],inactive
same,outcome,[11],inactive
same,outcome,[12],inactive
same,outcome,[13],inactive
same,outcome,[14],inactive
same,AC50,[15],21.5 µM (active)
same,outcome,[16],inactive
same,outcome,[17],inactive
Cc1ncc(C[n+]2csc(CCO)c2C)c(N)n1,outcome,[1],inactive
same,outcome,[2],inactive
same,outcome,[3],inactive
same,outcome,[19],inactive
same,outcome,[20],inactive
same,outcome,[6],inactive
same,outcome,[7],inactive
same,outcome,[8],inactive
same,outcome,[9],inactive
same,outcome,[10],inactive
same,outcome,[12],inactive
same,outcome,[13],inactive
same,outcome,[14],inactive
same,outcome,[15],inactive
same,outcome,[16],inactive
same,outcome,[17],inactive
CC1OC(C)OC(C)O1 (stereo unspecified),outcome,[1],inactive
same,outcome,[2],inactive
same,outcome,[3],inactive
same,outcome,[4],inactive
same,outcome,[5],inactive
same,outcome,[20],inactive
same,outcome,[6],inactive
same,outcome,[7],inactive
same,outcome,[8],inactive
same,outcome,[9],inactive
same,outcome,[11],inactive
same,outcome,[12],inactive
same,outcome,[13],inactive
same,outcome,[14],inactive
same,outcome,[15],inactive
same,outcome,[16],inactive
same,outcome,[17],inactive
same,outcome,[18],inactive
Nc1ccc(-c2ccc(N)c(N)c2)cc1N,outcome,[1],inactive
same,outcome,[2],inactive
same,outcome,[3],inactive
same,outcome,[4],inactive
same,outcome,[5],inactive
same,outcome,[20],inactive
same,outcome,[6],inactive
same,outcome,[7],inactive
same,outcome,[9],inactive
same,outcome,[10],inactive
same,outcome,[11],inactive
same,outcome,[12],inactive
same,outcome,[13],inactive
same,outcome,[14],inactive
same,AC50,[15],14 µM (active)
same,outcome,[16],inactive
same,outcome,[18],inactive
CC(C)(C)C(O)C(Oc1ccc(-c2ccccc2)cc1)n1cncn1 (stereo unspecified),AC50,[1],47.1 µM (active)
same,AC50,[2],33.4 µM (active)
same,outcome,[3],inactive
same,outcome,[4],inactive
same,outcome,[19],inactive
same,AC50,[5],59.6 µM (active)
same,outcome,[20],inactive
same,AC50,[6],33.4 µM (active)
same,AC50,[7],51.8 µM (active)
same,outcome,[8],inactive
same,AC50,[9],0.672 µM (active)
same,AC50,[10],9 µM (active)
same,outcome,[11],inactive
same,outcome,[12],inactive
same,outcome,[13],inactive
same,outcome,[14],inactive
same,AC50,[15],41.6 µM (active)
same,outcome,[16],inactive
same,AC50,[17],44 µM (active)
same,outcome,[18],inactive
O=C(O)CCCc1ccc(N(CCCl)CCCl)cc1,outcome,[1],inactive
same,outcome,[2],inactive
same,outcome,[3],inactive
same,outcome,[4],inactive
same,outcome,[5],inactive
same,outcome,[6],inactive
same,AC50,[7],143 µM (active)
same,outcome,[8],inactive
same,outcome,[9],inactive
same,outcome,[10],inactive
same,outcome,[11],inactive
same,outcome,[12],inactive
same,outcome,[13],inactive
same,outcome,[14],inactive
same,outcome,[15],inactive
same,outcome,[16],inactive
same,AC50,[17],54.7 µM (active)
same,outcome,[18],inactive
